Screening results deposited in PubChem by National Center for Advancing Translational Sciences (NCATS).
Lamin A splicing: changes lamin A minigene splicing in HeLa cells; Potency, µM (series often up to 46.1 µM), for the others: top-dose ratio change, negative = inhibition, actives largely listed as inhibitors; 0.01% of 200,000 active; AID 1487; HeLa LMNA splicing GFP/RFP minigene ratio, 48 h; active = well fitted inhibition curve with a large enough effect in the signal ratio, with a control signal flat, not every such curve was filed as active; inconclusive = small, poorly fitted or top-dose-only effect, or effect the other way, or a change in a side signal; the % refers to the signal ratio; note: % is set by controls: 0 for no effect and ±100 for the full control effect
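Read-out is the ratio of GFP to DsRed2 object intensity, acquired by 488 nm laser-scanning cytometry on HeLa lamin A-EGFP minigene reporter cells. Compound incubation 48 hrs at 37 °C in Opti-MEM with 2% FBS; DMSO 0.5% final.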
KinaseGlo FLuc: blocks Kinase-Glo luciferase, a counter-screen artifact. 0.28% of 200,000 active. Potency, µM (top dose mostly 38.3 µM), without a hit: at the highest dose activity change, negative = inhibition, actives largely listed as inhibitors. Q27757. Kinase-Glo luciferase, ATP luminescence, 8 min; note: % is set by controls: 0 for no effect and ±100 for the full control effect; nearly all actives have a fitted effect of over 60% in size
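Luminescence was the read-out, taken after 8-minute incubation at ambient temperature. Luciferase turned over luciferin with 10 uM ATP in imidazole pH 7.2 buffer containing KCl, MgCl2, Tween 20 and BSA.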
HPGD block: HPGD (human) dehydrogenase inhibition | P15428 | purified HPGD, NADH fluorescence kinetic, PGE2 substrate | Potency, µM, for inactives: at the highest dose activity change, negative = inhibition, usual class: inhibitors | 4.3% of 150,000 active | AID 894; active = well fitted inhibition curve with a large enough effect, not every such curve was filed as active; inconclusive = small, poorly fitted or top-dose-only effect, or another doubt; inactive = no such curve, though single readings can be large or run the other way; note: % is set by controls: 0 for no effect and ±100 for the full control effect
Target sequence (P15428 whole entry, looked up): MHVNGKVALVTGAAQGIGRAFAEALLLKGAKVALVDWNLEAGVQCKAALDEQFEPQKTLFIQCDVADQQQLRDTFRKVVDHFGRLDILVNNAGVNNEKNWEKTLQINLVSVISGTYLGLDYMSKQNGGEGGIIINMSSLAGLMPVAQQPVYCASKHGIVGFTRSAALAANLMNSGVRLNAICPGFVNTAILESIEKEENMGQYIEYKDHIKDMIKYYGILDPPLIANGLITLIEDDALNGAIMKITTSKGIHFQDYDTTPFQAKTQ
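20 nM HPGD preincubated 15 min at room temperature with compound in 50 mM Tris-HCl pH 8, 0.01% Tween 20. Started with 1 mM NAD+ and 30 uM prostaglandin E2; NADH fluorescence (360/450 nm) read 5 times over 30-s intervals, last minus first.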
HTT aggregate: mutant huntingtin aggregation inhibition. Potency, µM (highest dose often 46.1 µM), inactives show at the highest dose activity change, negative = inhibition, hits mostly inhibitors. PC12 HttQ103-GFP aggregates, Acumen cytometry, 40 h. 1.1% of 220,000 active. AID 1688; note: % is set by controls: 0 for no effect and ±100 for the full control effect; nearly all actives have a fitted effect of over 60% in size
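Compounds (qHTS titration) were added to PC12 cells expressing an ecdysone-driven HTT exon 1 Q103–GFP fusion after induction with 100 nM tebufenozide. Aggregate formation was measured as GFP objects in cell lysates.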
HTT cytoprotect: cytoprotection in Huntington HTT-Q103 PC12 cell model | PC12 HTT-Q103 induced, cytoprotection, ATP luminescence, 40 h | Potency, µM (doses to about 56.4 µM), inactives show cytoprotection (ATP increase), hits mostly activators | 0.14% of 230,000 active | AID 1471; note: % of control where 0% means no effect; nearly all actives have a fitted effect of over 45% in size
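Quantitative HTS on tebufenozide-induced (100 nM) PC12 cells expressing HTTQ103 exon 1–GFP; compounds tested as a concentration series; survival measured via cellular ATP.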
ALDH1A1 block: inhibitors of human aldehyde dehydrogenase 1A1; P00352; Purified ALDH1A1, NADH fluorescence, propionaldehyde substrate; Potency, µM (highest dose often 75.3 µM), without a hit: at the highest dose activity, negative = inhibition, most hits filed as inhibitors; 7.3% of 220,000 active; active = well fitted inhibition curve with a large enough effect, not every such curve was filed as active; inconclusive = small, poorly fitted or top-dose-only effect, or another doubt; inactive = no such curve, though single readings can be large or run the other way;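 note: plate controls were no enzyme wells and a reference inhibitor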
* = called active by the depositor; ? = inconclusive; nt = no result given; [ ] = remark or other dose. Compounds with a hit are over-represented: about 9% of the library has one in this group of screens. Unless noted, calls come from the whole dose curve; as a rule, active = well fitted curve in the direction sought with a large enough effect; inconclusive = small, poorly fitted or top-dose-only effect, or another doubt; inactive = no such curve, though single readings can be large; an effect the other way counts as inactive or inconclusive. Potency is the fitted concentration of half-maximal effect.

SMILES | Lamin A splicing | KinaseGlo FLuc | HPGD block | HTT aggregate | HTT cytoprotect | ALDH1A1 block
Cc1ccc(S(=O)(=O)Cc2ccc(C(=O)N3CCc4ccccc4C3)o2)cc1 | 1% | -2% | -16% | -6% | 6% | 1%
CCCCCCCn1c2c(c(=N)c3c1CCC3)CCCC2 | ? | -1% | nt | nt | nt | -8%
CCCn1c(=O)c(C(=O)Nc2cnccn2)c(O)c2ccccc21 | -8% | -1% | -9% | -3% | 4% | 6%
CC1(C)CC(=O)C(C=NCCN2CCN(C(=O)C34CC5CC(CC(C5)C3)C4)CC2)=C(O)C1 | 3% | -4% | -15% | 4% | -1% | 7.9µM*
CCn1c(CCn2c3ccccc3c3ccccc32)n[nH]c1=S | ? | 2% | ? | 10% | nt | 28µM*
CCOCCCNc1nc(C)nc2c1nnn2Cc1c(F)cccc1Cl | 4%[46 µM] | -2% | nt | -6% | -33% | 8.9µM*
O=C(Nc1ccc(Cc2ccncc2)cc1)C1CC1 | 1% | 0% | -25% | -12% | -14% | 0%
C=CCN1C(=O)C(CC(=O)O)SC1=Nc1cccc([N+](=O)[O-])c1 (configuration not stated) | -15%[46 µM] | 2% | nt | 5% | 1% | 14µM*
COc1ccc(S(=O)(=O)N2CCCCC2)cc1NC(=O)c1ccc(=O)[nH]c1 | -26%[46 µM] | 1% | nt | -14% | -12% | -7%
CC1(C)CC(=O)C(C(N)=NC(=O)c2ccccc2)=C(O)C1 | nt | -1% | nt | -9% | -24% | 10µM*
COc1ccc2c(c1)O[C@H](c1ccc3c(c1)OCO3)[C@@H](OC(=O)N[C@H]1CCCc3ccccc31)C2=O | ? | 2% | 1% | -4% | ? | 12%
COc1ccc(C)cc1-n1nnnc1SCC(=O)c1ccc2c(c1)OCCO2 | ? | -3% | -13% | -14% | -8% | 11µM*
CCS(=O)(=O)N1N=C(c2cccc(NS(C)(=O)=O)c2)CC1c1ccc(C)cc1 (configuration not stated) | ? | -4% | nt | -16% | -18% | 20µM*
CCCNS(=O)(=O)c1ccc(-n2cnnn2)c(OC)c1 | 8%[46 µM] | -1% | nt | 17%[9.22 µM] | 18%[10 µM] | -7%
CC1CCN(C(=S)c2ccc(N(C)C)cc2)CC1 | nt | 0% | nt | ? | -23% | 13µM*
CC(C)OCCCNC(=O)NC12CC3CC(CC(C3)C1)C2 | -11% | 2% | -10% | 10% | 19%[10 µM] | -4%
Cc1ccc2cc(CN(CC3CCCO3)C(=S)NCc3ccco3)c(=O)[nH]c2c1 (configuration not stated) | ? | -6% | nt | 3%[9.22 µM] | -12%[10 µM] | 3.5µM*
COc1ccc(-c2cc(-c3n[nH]c(=S)n3-c3ccccc3OC)[nH]n2)cc1 | 2% | 1% | 11µM* | 28% | nt | ?
Cc1c(NN=C(C#N)C#N)c(=O)n(-c2ccccc2)n1C | -16%[46 µM] | 3% | nt | -17% | -16% | 3.5µM*
COCCOC(=O)C1=C(C)Nc2ncnn2C1c1ccco1 (configuration not stated) | nt | nt | nt | 0%[9.22 µM] | 4%[10 µM] | nt
O=C1CCCC2=C1C1c3ccccc3C(=O)N1c1ccc(C(=O)c3ccccc3)cc1N2 (configuration not stated) | -13% | -1% | -23% | -15% | -21%[10 µM] | ?
C/C(=N\NC(=O)c1ccccc1NC(=O)c1ccc(Cl)cc1)c1ccncc1 | ? | 1.3µM* | nt | -16% | -185% | 0%
O=C(CCSc1ccccc1)NCC1CCCO1 (configuration not stated) | -8% | -3% | 16µM* | 11% | 3% | -2%
CCCOc1ccc(-c2nnn(CC(=O)c3ccc4c(c3)OCCO4)n2)cc1 | ? | 0% | -5% | -19% | -7%[10 µM] | 0%
O=C1CN(C(=O)CNC(=O)c2cccc(Cl)c2)c2ccccc2N1 | -12%[46 µM] | -3% | nt | -20% | -47% | 0%
COc1ccc(-n2c(SCC(=O)N3CCCc4ccccc43)nc3c([nH]c4ccccc43)c2=O)cc1 | -8%[46 µM] | nt | nt | nt | nt | nt
Cn1c(=O)c2c(nc(NCc3ccco3)n2C/C=C/c2ccccc2)n(C)c1=O | ? | -6% | -5% | 10µM* | ? | 6%
CCn1cc(NC(=O)CCl)c(C)n1 | ? | -1% | nt | -8%[9.22 µM] | -5%[10 µM] | 4.5µM*
COC(CNC(=O)C1CCCCC1C(=O)O)OC (configuration not stated) | 2% | -2% | 0% | 7% | nt | 5%
COc1cccc(-c2cc(C(=O)N3CCc4ccccc4C3)no2)c1 | -14% | 4% | 20µM* | -15% | 20%[10 µM] | ?
